Calb FLC: C. albicans growth inhibition with fluconazole, primary screen, CaCi-2 strain, Alamar Blue fluorescence | C. albicans CaCi-2 (fluconazole-resistant clinical isolate) + fluconazole, 48 h | growth inhibition, % (no concentration beside the values) | actives 0.57% (n = 300,000) | AID 1979, 2009;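 active means growth inhibition above about 58% in most replicates, limit read from the data, passing the limit was not always enough; inconclusive means exactly half the replicates above a set limit; inactive means most replicates below a set limit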;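 further: all wells also contain fluconazole at 8 µg/ml as a sub-toxic cotreatment; 0% = median of DMSO wells and 100% = median of geldanamycin control wells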
PP1 inh: PP1-alpha phosphatase inhibitors, primary screen, counter-screen for PP5 inhibitor project, biochemical, fluorescence, OMFP substrate, single point | purified PP1alpha | inhibition, % at 6.7 µM | actives 0.9% (n = 320,000);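 active means inhibition above the mean inhibition of all tested compounds plus 3 SD, computed separately for each screening campaign, cut at about 15% in these data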
Target sequence (P62136 whole entry, looked up): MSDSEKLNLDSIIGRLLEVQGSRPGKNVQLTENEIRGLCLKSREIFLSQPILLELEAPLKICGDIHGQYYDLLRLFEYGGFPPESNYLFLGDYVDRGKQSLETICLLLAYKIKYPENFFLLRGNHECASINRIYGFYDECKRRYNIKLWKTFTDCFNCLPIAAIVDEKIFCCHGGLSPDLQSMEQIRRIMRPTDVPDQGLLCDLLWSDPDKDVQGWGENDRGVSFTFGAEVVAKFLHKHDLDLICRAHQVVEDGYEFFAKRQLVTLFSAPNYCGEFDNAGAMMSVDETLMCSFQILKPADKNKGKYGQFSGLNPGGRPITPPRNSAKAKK
ALR inh: inhibitors of human ALR sulfhydryl oxidase, primary screen, biochemical, H2O2 detection, HRP-luminol luminescence, single point; FAD-linked sulfhydryl oxidase ALR (Homo sapiens), P55789; purified ALR, DTT oxidation; inhibition, % (concentration not given with the values); actives 3.8% (n = 290,000); AID 485317, 2010;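 active means mean replicate inhibition above about 79%, with every replicate also reaching it, limit read from the data; inconclusive means only one of the two criteria met; inactive means mean below limit and not every replicate reaching it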
Target sequence (P55789 whole entry, looked up): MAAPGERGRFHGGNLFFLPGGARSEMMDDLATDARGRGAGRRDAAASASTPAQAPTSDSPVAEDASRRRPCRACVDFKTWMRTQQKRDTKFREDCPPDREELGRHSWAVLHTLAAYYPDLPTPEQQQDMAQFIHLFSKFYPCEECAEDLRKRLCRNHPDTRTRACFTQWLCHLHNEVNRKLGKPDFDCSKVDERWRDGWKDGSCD
CSC inhib: cancer stem cell viability inhibitors, primary screen, luminescence. actives 1.1% (n = 300,000). cancer stem cell-like cells viability. inhibition, % at 7.5 µM; in the data active means inhibition above about 75%; inconclusive means no clear call, values can overlap the other calls; tested in HMLE shEcad cells
PP5 inh: PP5 phosphatase inhibitors, primary screen, biochemical, fluorescence; Serine/threonine-protein phosphatase 5 (Homo sapiens), P53041; purified PP5c, OMFP substrate fluorescence; inhibition, % at 6.7 µM; actives 0.18% (n = 320,000); AID 1987, 2009;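 active means inhibition above the campaign's mean inhibition across all tested compounds plus 3 SD, cut at about 9.5% in these data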;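 further: 0% = DMSO only and 100% = 100 µM cantharidin control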
* = called active by the depositor; ? = inconclusive; . = no result given; ! = not active in a repeat. Compounds with a hit are over-represented: about 5.4% of the library has one in this group of screens.

SMILES	Calb FLC	PP1 inh	ALR inh	CSC inhib	PP5 inh
COc1ccc(-c2nnc(Nc3nc4c(OC)cccc4s3)o2)c(OC)c1	101*	7	5	.	5
Cc1ccc(/C=N/Nc2ccc(Cl)nn2)cc1	8	-7	7	.	3
CCc1nnc(NC(=O)CSc2ncc(-c3ccccc3)n2C)s1	86*	2	-1	.	3
CCc1ccc(OCC(O)CNC(C)(C)C)cc1 (stereo not drawn)	-1	-6	-4	15	0
CC(NC(=O)c1ccco1)C(c1cccs1)N1CCN(c2ccccc2)CC1 (stereo not drawn)	-9	-1	98*	-6	-1
Cc1cccc(N2CCN(c3cc(C)nc4nnnn34)CC2C)c1 (stereo not drawn)	-12	2	.	-12	0
Nc1nnc(N2CCCCC2)s1	0	2	91*	-4	2
O=C(NNC(=S)Nc1ccccc1)c1ccc(O)cc1	-2	0	99*	-4	1
O=C(Oc1cccc(-n2cnnn2)c1)c1ccco1	-1	3	31	3	0
CC(=O)Oc1ccc(C(=O)OCC(=O)c2c(N)n(C)c(=O)n(C)c2=O)cc1OC(C)=O	-5	-4	99*	-5	0
CCN1CCCc2cc(CN(CCN3CCOCC3)C(=S)Nc3ccc(OC)cc3)ccc21	-8	1	99*	-4	-1
CCn1c(N)c(C(=O)NCCOC)sc1=S	-7	0	100*	-3	1
N#C/C(=N/Nc1ccc(OC(F)(F)F)cc1)C(N)=S	81*	5	57	62	7
COc1cc2[nH]c3c(N4CCN(c5ccccn5)CC4)ncnc3c2cc1OC	1	-1	99*	22	5
O=C(O)COc1ccc(Br)cc1/C=C1/SC(=O)N(CC(=O)N2CCCC2)C1=O	47	1	8	-2	2
Nc1ccc2c(c1)C(=O)C(=O)c1ccccc1-2	-3	39*	33	-5	8
CCOc1ccc(-n2c(=O)c3sccc3n(Cc3ccc(C)cc3)c2=O)cc1	-5	-1	.	-5	1
Cc1sc2ncnc(N/N=C/c3ccccc3O)c2c1C	34	7	91*	105*	5
Cc1ccc(Nc2nc3ccccc3s2)cc1	-8	0	.	8	2
O=c1ccc(/C=C/c2ccccc2)nn1Cc1ccccc1	-7	3	.	-7	4
CCN1CCSc2ccc(C(=O)NCc3ccccc3C)cc21	8	0	90*	7	1
COc1ccc(NC(=O)CSc2nnc(-c3ccc(F)cc3)o2)cn1	.	-2	.	.	1
CC(C)(C)N(Cc1ccccc1)C(=O)c1cc2ccccc2o1	-4	2	-7	78*	3
CCOc1ccc(/C=C/C(O)=C2/C(=O)N(C)C3(C)CC2c2ccccc2O3)cc1OC (stereo not drawn)	-1	-1	.	78*	1
CCOC(=O)c1c(CSc2ccc(C)cc2)n(C)c2cc(Br)c(O)c(CN(C)C)c12	0	10	?	97*	2
SMILES	Calb FLC	PP1 inh	ALR inh	CSC inhib	PP5 inh
CN(C)CC(=O)c1ccc(-c2ccccc2)cc1	-1	1	62	.	1
COc1ccc(C(=O)O)cc1S(=O)(=O)Nc1ccc(N2CCCCC2)cc1	.	.	96*	.	.
CC(NC(=O)c1ccc(N2CCCC2)c([N+](=O)[O-])c1)c1ccc(S(N)(=O)=O)cc1 (stereo not drawn)	28	1	98*	-8	5
CC(C)N1C(=O)C2C(C(=O)NC3CCCCC3)C3C=CC2(O3)C1C(=O)NC1CCCCC1 (stereo not drawn)	-5	3	.	-3	0
CC1=NN(C(N)=S)C(=O)C1N=Nc1c(Br)cc(Br)cc1Br (stereo not drawn)	63	8	98*	77*	4
CNC(=O)c1ccc(Nc2nnc(-c3ccc(O)cc3)c3ccccc23)cc1	-3	4	30	-6	-2
Cc1ccc(-c2ccc(S(=O)(=O)N3CCN(C)CC3)cc2)cc1	-30	-3	0	-7	-2
Cn1nnc2c[n+](CC(=O)c3ccc(Cl)cc3)cc(Br)c21	-1	-2	91*	16	1
CCC(=O)Nc1nnc(C(C)(C)C)s1	-3	-1	98*	21	-1
Cc1ccc(-c2csc3nc(CN(C)Cc4ccccc4)[nH]c(=O)c23)cc1	?	12	-6	34	-4
COc1cccc(CNC(=O)CCCNC(=O)c2ccc(Cl)cc2)c1	-9	-8	-4	6	0
O=c1[nH]c(C2CCN(S(=O)(=O)c3cccc(C(F)(F)F)c3)CC2)nc2c1nnn2Cc1cccc(F)c1	11	14	-2	9	5
CCOc1ccc(-n2ccnc(SCC(=O)Nc3ccc(CC)cc3)c2=O)cc1	27	-4	99*	-18	-1
COc1ccccc1/C=N/Nc1nc(C)cc(C)n1	3	-8	8	-5	2
COc1ccc(-c2cc3nnc(-c4ccccc4)nc3s2)cc1	-8	-2	94*	10	0
O=C(Nc1ncc([N+](=O)[O-])s1)c1cccs1	108*	-5	97*!	33	3
CN(CC(=O)Nc1ccccc1Oc1ccccc1)Cc1ccccc1F	6	6	-14	91*	0
O=C(NNC(=O)c1cc2cc(OC(F)(F)F)ccc2[nH]1)c1ccc(Cl)cc1	-8	0	-16	4	0
COc1ccc(NC(=O)C2CCCN(c3cnccn3)C2)c(OC)c1 (stereo not drawn)	-10	-3	-10	5	1
CCCC(=O)NC(=S)Nc1cccc(Cl)c1N1CCCCC1	-9	-2	1	.	1
COc1ccccc1C(=O)n1nc(-c2ccco2)nc1SC	-2	13	98*	8	-2
Cc1cnc(=O)[nH]c1SCc1ccc([N+](=O)[O-])cc1	3	-1	99*	-25	3
CCc1ccc(C(=O)NNc2cc(Cl)cc(Cl)c2)cc1	-2	1	-2	20	1
COc1ccccc1CN1CC(C(=O)NC2(c3ccccc3)CC2)CCC1=O (stereo not drawn)	-6	2	-6	-10	1
